The values that follow come from PubChem BioAssay (Tox21).

Inconclusive results are not listed. Activity calls are given as the source filed them. The call rests on the fitted dose curve.
On the % scale 0 is the no-effect control and ±100 the full control effect.

This assay can be described thus: qHTS assay to identify small molecule agonists or antagonists of the thyroid stimulating hormone receptor (TSHR) signaling pathway - wild type cell line counter screen (AID 1259384). The settings on record: HEK293 wild type, cAMP HTRF counter-screen; series mostly up to 92.4 µM; cAMP activity change: at the top concentration. From the text: U.S. Tox21 Program National Center for Advancing Translational Sciences [NCATS] NIH Chemical Genomics Center [NCGC] U.S. Environmental Protection Agency [EPA] National Institutes of Environmental Health Sciences [NIEHS] National Toxicology Program [NTP] U.S. Food and Drug Administration [FDA] Tox21 Assay Overview: TSHR is the receptor for thyrotropin (thyroid stimulating hormone or TSH), a member of the glycoprotein hormone family. TSH is released by the anterior pituitary gland and is the main regulator of thyroid gland growth and development. Upon binding circulating thyrotropin, a G-protein signal cascade activates adenylyl cyclase and […] cAMP concentration is increased. cAMP is a key second messenger involved extensively in cellular signal transduction pathways associated with the majority of G-protein coupled receptors (GPCRs). The activation of these GPCRs by neurotransmitters, lipids, nucleotides, peptides and hormones results in the activation or the inhibition of plasma membrane-bound adenylate cyclase through heterotrimeric G-proteins. A cell-based TSHR-Hek293 assay can be used to identify TSHR agonists. To eliminate the false positive compounds identified from screening a cell-based TSHR-Hek293 cell line, cAMP assay in a wild type Hek293 cells was used as a counter screening.
Tox21 Assay Protocol Summary: Hek293 cells (wild type) were dispensed at 800 cells/4 uL/well in 1536-well white plates using a Multidrop dispenser. After the assay plates were incubated at a 37 C/5% CO2 incubator for 18 hrs, 23 nL of compounds dissolved in DMSO, positive controls or DMSO only was transferred to the assay plate by a pin tool, followed by 1 ul medium containing Ro20-1724. After 30 min of incubation at room temperature, 2.5 ul/well of cAMP-d2 and 2.5 ul/well of anti-cAMP-cryptate were added respectively into the assay plates using a Flying Reagent Dispenser. The plates were incubated at room temperature for 1 hr. The fluorescence intensity in the plates was measured using an Envision plate reader. Each test compound was measured at 15 concentrations and in triplicates.
On the technique in general: qHTS replaces the single test concentration by a dilution series.
Regarding `c1cc2c(c(N3CCNCC3)c1)OCCO2`, the “cAMP activity change” value is -8.87% [at 42.5 µM, stronger effect = higher value] (inactive). To `[As]#[In]` belongs 4.45% (inactive); to `ClCCCN1CCN(c2cccc(Cl)c2)CC1`, -3.84% [at 42.5 µM, stronger effect = higher value] (inactive); to `COP(=S)(OC)Oc1c(Cl)cc(C)cc1Cl`, -1.47% (inactive).

Regarding `C#CCN1C(=O)COc2cc(F)c(N3C(=O)C4=C(CCCC4)C3=O)cc21`, the “cAMP activity change” value is -0.442% (inactive). To `Cc1ncc(CNC(=O)N(CCCl)N=O)c(N)n1` belongs 2.5% [at 42.5 µM, stronger effect = higher value] (inactive). On to `CC(=O)Nc1cc([As](=O)(O)O)ccc1O`, for which the “cAMP activity change” value is 0.0156% [at 42.5 µM, stronger effect = higher value] (inactive). For `c1ccc(N2CCNCC2)cc1` the value was 1.66% [at 42.5 µM, stronger effect = higher value] (inactive). For `OC(Cn1cncn1)(c1ccc(F)cc1)c1ccccc1F` (stereo not given) the value was -6.29% (inactive); for `CCCCc1c(C)nc(NCC)[nH]c1=O`, -1.87% (inactive). To `CC1=C(C(=O)O)N2C(=O)[C@@H](N)[C@H]2SC1` belongs 2.64% [at 18.9 µM, stronger effect = higher value] (inactive). In the case of `CCNc1nc(NC(C)C)nc(OC)n1`, the “cAMP activity change” value is 2.4% (inactive).

With `CC(C)CC(N(C)C)C1(c2ccc(Cl)cc2)CCC1` (stereo not given), the “cAMP activity change” value is -2.05% [at 42.5 µM, stronger effect = higher value] (inactive). To `CCCCOP(=O)(O)OCCCC` belongs 5.8% (inactive); to `CCC#N`, 1.46% (inactive); to `Fc1cc(Br)ccc1CBr`, -1.51% [at 42.5 µM, stronger effect = higher value] (inactive).

`Cc1nc(N)nc(N)n1`: the “cAMP activity change” value was 0.666% (inactive). On to `CC(C(=O)c1ccccc1)N(C)C` (stereo not given), for which the “cAMP activity change” value was 5.92% [at 42.5 µM, stronger effect = higher value] (inactive). On to `ClCC(Cl)Cl`, for which the “cAMP activity change” value was 1.66% (inactive). For `CCC(C)n1c(=O)[nH]c(C)c(Br)c1=O` (stereo not given) the value was -0.186% (inactive). In the case of `CSc1nc(N=[N+]=[N-])nc(NC(C)C)n1`, the “cAMP activity change” value was -3.87% (inactive).

Take `COc1cc(OC)nc(NC(=O)NS(=O)(=O)c2ncccc2OCC(F)(F)F)n1`: the “cAMP activity change” value was 1.67% (inactive). In the case of `COc1ccc2c(c1OC)CN1CCc3cc4c(cc3C1C2)OCO4` (stereo not given), the “cAMP activity change” value is -2.84% [at 42.5 µM, stronger effect = higher value] (inactive). For `CCOP(=O)(N=C1SCCS1)OCC` the value was 1.54% (inactive). To `CNC(=O)Oc1cccc(C(C)C)c1` belongs -4.93% (inactive); to `O=C(Nc1ccccc1)N(Cc1ccc(Cl)cc1)C1CCCC1`, 3.75% (inactive); to `COC(C)(C)C`, 1.62% (inactive).

As for `O=C1OC(=O)C2C1C1(Cl)C(Cl)=C(Cl)C2(Cl)C1(Cl)Cl` (stereo not given), the “cAMP activity change” value is -3.03% (inactive). For `CC(COc1ccc(Oc2ccccc2)cc1)Oc1ccccn1` (stereo not given) the value was 0.33% (inactive); for `CNC(=O)N(C)c1nc2ccccc2s1`, 5.91% (inactive). Take `CCOc1nc(C(Cl)(Cl)Cl)ns1`: the “cAMP activity change” value is -1.48% (inactive). Turning to `CCOP(=S)(OCC)Oc1ncn(-c2ccccc2)n1`, the “cAMP activity change” value is 6.37% (inactive). With `Cc1coc2c1CCC(C)C2` (stereo not given), the “cAMP activity change” value was -3.78% (inactive). For the compound `ClC(Br)Br`, the “cAMP activity change” value is 2.31% (inactive). Regarding `O=C1CN2CCOC2(c2ccccc2Cl)c2cc(Cl)ccc2N1` (stereo not given), the “cAMP activity change” value is -1.49% [at 42.5 µM, stronger effect = higher value] (inactive). For `C[C@@H]1CN(C2CCC(C#N)(c3ccc(F)cc3)CC2)CC[C@]1(C(=O)O)c1ccccc1` (stereo not given in full) the value was 7.33% [at 42.5 µM, stronger effect = higher value] (inactive); for `C[C@]12CC[C@H]3[C@@H](CCC4=CC(=O)CC[C@@]43C)[C@@H]1CC[C@@H]2C(=O)O`, 1.69% [at 42.5 µM, stronger effect = higher value] (inactive). To `CCOC(=O)C(c1c(O)c2ccccc2oc1=O)c1c(O)c2ccccc2oc1=O` belongs 6.53% [at 42.5 µM, stronger effect = higher value] (inactive); to `CN1C(=S)CN=C(c2ccccc2)c2cc(Cl)ccc21`, 7.32% [at 42.5 µM, stronger effect = higher value] (inactive); to `CC(CCc1ccccc1)NC(C)C(O)c1ccc(O)cc1` (stereo not given), 7.5% [at 42.5 µM, stronger effect = higher value] (inactive).
